D2 ag-1: Beta-Arrestin HTS for Positive Allosteric Modulators of the Human D2 Dopamine Receptor: Agonists; activation, % (concentration not given with the values); D(2) dopamine receptor (Homo sapiens), P14416; AID 624465, 2012; DiscoveRx PathHunter D2 beta-arrestin, luminescence, 90 min; 100% = 57 uM dopamine signal; hit rate 0.084% among 360,000; in the data active = activation above about 40%; inconclusive = between about 15% and that limit
Target sequence (P14416 whole entry, looked up): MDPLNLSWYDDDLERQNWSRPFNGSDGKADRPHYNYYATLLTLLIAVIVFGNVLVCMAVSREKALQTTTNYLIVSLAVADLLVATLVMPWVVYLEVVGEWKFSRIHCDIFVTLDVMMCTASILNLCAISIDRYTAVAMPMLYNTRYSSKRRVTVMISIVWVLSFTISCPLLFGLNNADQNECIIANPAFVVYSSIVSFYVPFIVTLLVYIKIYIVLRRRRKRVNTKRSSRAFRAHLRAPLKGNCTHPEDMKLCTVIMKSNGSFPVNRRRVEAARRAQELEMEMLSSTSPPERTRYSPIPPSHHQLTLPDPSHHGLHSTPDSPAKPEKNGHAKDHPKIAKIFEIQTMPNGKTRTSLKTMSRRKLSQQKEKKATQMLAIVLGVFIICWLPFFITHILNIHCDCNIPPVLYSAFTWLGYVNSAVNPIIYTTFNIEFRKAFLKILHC
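DiscoveRx PathHunter D2 beta-arrestin cells (2,100/well) attached overnight, then compound-stimulated 90 min at 37 C in HBSS/10 mM HEPES/0.1% Tween-20 buffer; beta-galactosidase complementation read by luminescence after 1 h at ambient temperature. Dopamine 57 uM final (EC100) as control.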
D2 antag: HTS Assay for Allosteric Antagonists of the Human D2 Dopamine Receptor: Primary Screen for Antagonists; D(2) dopamine receptor (Homo sapiens), P14416; HEK293 TREx D2 cells, calcium flux, dopamine EC80; inhibition, % at 10 µM; hit rate 2% among 340,000; in the data active = inhibition above about 30%; inactive = below that, where a call was filed
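Dopamine at EC80 is the agonist stimulus; test compounds precede it by 180 s. Calcium flux read kinetically in a force-coupled, inducible HEK293 T-REx D2 cell line.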
D2 PAM-1: Beta-Arrestin HTS for Positive Allosteric Modulators of the Human D2 Dopamine Receptor: Potentiators | hit rate 0.23% among 360,000 | D(2) dopamine receptor (Homo sapiens), P14416 | potentiation, % (concentration not given with the values) | DiscoveRx D2 beta-arrestin cells, luminescence, 90 min; 100% = 57 uM dopamine signal | AID 624464, 2012; in the data active = potentiation above about 50%; inconclusive = mostly about 30% to 49%
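PathHunter beta-arrestin assay in DiscoveRx D2 cells. Compounds were added with an EC20 of dopamine (50 nM final) for 90 min at 37 deg C. Luminescence was read 1 h after detection reagent, with 57 uM dopamine as the EC100 control.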
D2 PAM-2: HTS Assay for Positive Allosteric Modulators of the Human D2 Dopamine Receptor: Primary Screen for Potentiators | D(2) dopamine receptor (Homo sapiens), P14416 | HEK293 T-REx D2, calcium flux, EC20 dopamine potentiation | potentiation, % at 10 µM | hit rate 0.34% among 340,000;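 active = potentiation over 3 SD above the plate norm, cut at about 30% in these data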
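Primary screen. Calcium kinetics in induced HEK293 T-REx D2 cells: compound pre-addition 180 s, EC20 dopamine, 180 s more.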
D2 ag-2: HTS Assay for Allosteric Agonists of the Human D2 Dopamine Receptor: Primary Screen for Agonists. D(2) dopamine receptor (Homo sapiens), P14416. HEK293 T-REx D2 cells, calcium flux agonist mode. activation, % at 2 µM. hit rate 0.53% among 340,000;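 active = activation over 3 SD above normal in the single-dose calcium agonist read, cut at about 30% in these data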
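Calcium-flux readout, 1 cycle/sec over 180 s following compound pin transfer, in inducible HEK293 Trex D2 cells (force-coupled); dopamine controls included. Positive calcium responses during this window marked compounds as potential agonists.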
Numbers stand for hits; – = inactive; ? = inconclusive; · = no result shown. This is a sample that favours compounds with a hit; in the whole collection about 2.4% have one here.

SMILES	D2 ag-1	D2 antag	D2 PAM-1	D2 PAM-2	D2 ag-2
CC(C)N1C(=O)c2ccccc2C1C(=O)NC1CCCCCC1 (configuration not stated)	–	–	–	31.3	–
COc1ccc(OC)c(CNC(=O)c2cnc(N(C)C)nc2)c1	·	·	·	–	–
O=C(NCCCN1CCOCC1)C(=O)N/N=C/c1c2ccccc2cc2ccccc12	–	–	–	–	–
O=C(Cc1ccccc1)N(Cc1cccnc1)c1nc2c(F)cc(F)cc2s1	·	·	·	–	–
Cn1c(CN2CCCCC2)nc2cc(NS(=O)(=O)c3ccc(Cl)cc3)ccc21	–	72.6	–	–	–
COc1ccc(C2=Nn3c(nnc3-c3ccccc3OC)SC2)cc1OC	–	–	–	36.9	–
Cn1cc(Cl)c(C(=O)N/N=C/c2ccc(OS(=O)(=O)c3ccccc3)cc2)n1	–	–	–	40	–
CCCCC(=O)NCc1ccc2c(c1)cc(C)n2C	–	33.9	–	–	–
CN(CC(=O)Nc1ccccc1Cl)C(=O)COC(=O)c1ccc([N+](=O)[O-])cc1Cl	?	–	53	–	–
C=CCc1ccc(OCCCCN2CC(C)CC(C)C2)c(OC)c1 (configuration not stated)	–	38.5	–	–	–
CC1=C(C(=O)Nc2ccc(C)cc2C)C(c2cccs2)n2nc(SCc3ccccc3Cl)nc2N1 (configuration not stated)	·	·	·	–	–
O=C(NNC(=S)NC1CCCCC1)c1sc2ccccc2c1Cl	–	–	–	–	–
COc1ccc(Cl)cc1NC(=O)CSc1nc(=O)[nH]c2c1CCC2	·	·	·	–	·
O=C1CCC([N+](=O)[O-])C(c2ccccc2F)N1 (configuration not stated)	–	–	–	–	–
Cc1ccc(C(=O)O)cc1Nc1nc2ccccc2n2nnnc12	·	·	·	–	–
O=C(c1ccc(F)cc1F)N1CCC(c2nc(-c3ccc(S(=O)(=O)N4CCCC4)cc3)no2)CC1	·	·	·	–	–
COc1ccc(-n2nnnc2C2CCN(S(=O)(=O)c3ccc(NC(C)=O)cc3)CC2)cc1	·	·	·	–	–
CC(C)COc1ccc(C(=O)Nc2onc3c2CCCC3)cc1	·	·	·	–	–
O=C1N/C(=N/Nc2ccccc2)S/C1=C\c1ccccc1	–	–	55	–	–
COc1ccccc1N1CCN(/N=C/c2cccc(OC)c2O)CC1	–	58.9	–	–	–
C=CCc1ccc(OCCCCN2CCC(C)CC2)c(OC)c1	–	–	–	–	–
COc1cc(Nc2nc(SCc3ccccc3Cl)nc3ccccc23)cc(OC)c1	·	·	·	–	–
CC(=O)Nc1ccc(N/C(N)=N/c2nc(C)cc(C)n2)cc1	–	–	–	–	–
NCCC(=O)N1c2ccccc2Sc2ccc(Cl)cc21	–	48.1	–	–	42.4
CC(C)Cn1c(N)c(C(=O)CSc2ccc3c(c2)OCCO3)c(=O)n(C)c1=O	–	–	–	32.9	–
SMILES	D2 ag-1	D2 antag	D2 PAM-1	D2 PAM-2	D2 ag-2
COc1ccc(OCCCC(=O)NCC(C)C)cc1	–	31	–	–	–
Cc1nnc(SCC(=O)NNC(=O)c2ccc(Cl)cc2)s1	–	–	–	·	–
COCCOc1ccc(C(F)(F)F)cc1NC(=O)c1ccc(C(F)(F)F)cc1	–	58.6	–	–	–
Cc1ccccc1Cn1ccc(NC(=O)c2nn(C)cc2[N+](=O)[O-])n1	–	31.0	–	–	–
O=C(CSc1nc2c([nH]c3ccccc32)c(=O)n1-c1ccc(Cl)cc1)NCc1ccccc1	·	·	·	–	–
COc1ccc(C)cc1NC(=O)CN1CCN(S(=O)(=O)c2ccc(Br)cc2)CC1	–	33.5	–	–	–
C=CCc1cccc(C=Nc2c[nH]c(=O)[nH]c2=O)c1O	–	–	–	–	–
Cc1ccc(NC(=O)COC(=O)c2cccc3c2C(=O)c2ccccc2C3=O)c(C)c1	–	–	56	–	–
C/C(=N/NC(=O)c1cc(-c2ccccc2)nc2c(Cl)cccc12)c1cccnc1	–	–	–	–	–
Cc1cc(C)n(-c2nc3ccccc3nc2Nc2ccc(Cl)cc2Cl)n1	·	·	·	–	–
OCCN1CCN(c2nc(NCc3ccco3)c3ccccc3n2)CC1	–	–	–	–	–
CCc1nc2ccc(C(=O)Nc3ccc4c(c3)OCC(=O)N4)cn2c1N(C)C(=O)C1CCCCC1	–	·	–	·	·
CC(=O)C1=C(C)NC(C)=C(C(C)=O)C1c1cccs1	–	–	–	–	–
COCCn1c(-c2ccc(-c3ccccc3Cl)o2)nc2c1c(=O)[nH]c(=O)n2CC(C)C	–	–	–	–	–
O=C(Cn1ccc([N+](=O)[O-])n1)N1CCc2ccccc21	–	–	–	–	–
COc1cccc(/C=N/NC(=O)CNC(=O)c2cccnc2)c1O	–	–	–	–	–
CCc1ccc2occ(CC(=O)Nc3c(C(=O)c4ccccc4)oc4ccccc34)c2c1	·	·	·	–	–
COc1ccccc1N1CCN(C2CCCN(Cc3cccc(O)c3)C2)CC1 (configuration not stated)	–	49	–	–	–
COc1ccc(NC(=O)CN2CCN(S(=O)(=O)c3ccc(Br)cc3)CC2)c(OC)c1	–	–	–	–	–
Cc1cc(SCC(=O)N/N=C/c2ccc(O)c(O)c2O)c(C)cc1Br	?	–	56.8	–	–
COc1ccc(NC(=O)/C(Cl)=C(/Cl)S(=O)Cc2ccccc2)cn1 (configuration not stated)	–	32.0	–	–	–
CC(=O)NC(=S)Nc1ccccc1C(=O)Nc1ccccc1	–	46.7	–	–	–
COC(=O)c1ccc(NC(=O)CSCc2ccccc2C)cc1	–	35	–	–	–
Cc1cc(C)n(CCNC(=O)CC2C(=O)NCCN2Cc2ccccc2C(F)(F)F)n1 (configuration not stated)	–	–	–	–	–
CC(OC(=O)Cn1c(C(F)(F)F)nc2ccccc21)C(N)=O (configuration not stated)	–	40	–	–	–
CN(c1ccc(F)cc1)S(=O)(=O)c1ccc(Cl)c(C(=O)NCC2CCCO2)c1 (configuration not stated)	–	–	–	32	–
O=C(/C=C/c1ccco1)NCCc1ccccc1	–	32	–	–	–
O=C(O)/C=C/C(=O)NCc1ccccc1	–	–	–	–	–
CSc1ccccc1NC(=O)Nc1ccc(Cl)cc1	–	31	–	–	–
Cc1ccc(NC(=O)C2(C)CCN2CCc2ccccc2)cc1 (configuration not stated)	–	·	–	·	·

Assay outcomes deposited in PubChem BioAssay by National Center for Advancing Translational Sciences (NCATS).
